High-throughput results (PubChem)
The full list was thinned out, with hits kept by preference.
Dicer inh: blocks human Dicer maturation of pre-miR-21; Q9UPY3; cat-ELCCA pre-miR-21 Dicer processing, chemiluminescence; active compounds read high; z-score at 25 µM; hit rate 6% among 47,000; AID 1347074; in the data active means z-score above about 3, passing the limit was not always enough;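 further: plate controls were vehicle for no effect and no enzyme for full effect; higher signal means more uncleaved substrate so more Dicer inhibition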
Numbers without * were called inactive.

COC(=O)C1=C(C)Nc2[nH]c(=O)[nH]c(=O)c2C1c1ccc(Br)cc1 (centres undefined) was read as Dicer inh 1.18.
For c1coc(CNc2nc3ccccc3n2CCN2CCCCC2)c1 the results were Dicer inh 6.13*.
Screening O=C(O)C(Cc1ccccc1)N1C(=O)C2CCCCC2C1=O (centres undefined) returned Dicer inh 1.66.
Cc1cccc(C)c1NS(=O)(=O)c1ccc(NS(=O)(=O)c2ccccc2)cc1 was read as Dicer inh 0.87.
`Cc1cc2nc(NC3=NCN(Cc4ccco4)CN3)nc(C)c2cc1C` gave Dicer inh 2.98.
Screening O=C(c1cc2c(s1)-c1ccccc1CC2)N1CCN(Cc2ccccc2)CC1 returned Dicer inh 0.72.
For COc1ccc(C2CC(=O)C3=C(C2)Nc2ccccc2NC3c2ccc(Cl)cc2)cc1OC (centres undefined) the results were Dicer inh 2.37.
Cc1ccc(S(=O)(=O)N/N=C/c2nccs2)cc1 was read as Dicer inh -1.24.
`Cc1ccsc1CNC(=O)CSCC(=O)O` gave Dicer inh -0.96.
For COc1ccc(CN2CCN(Cc3ccc4c(c3)OCO4)CC2)cc1OCc1ccccc1 the results were Dicer inh -0.02.
Clc1ccc(CN2C3=NCCCN3c3ccccc32)cc1 was read as Dicer inh 0.55.
Screening O=C(O)/C=C/C(=O)NCc1ccc(F)cc1 returned Dicer inh -0.86.
For Cn1c2c(c(=O)n(C)c1=O)C(c1cccc(OC(=O)c3ccccc3)c1)C1=C(N2)c2ccccc2C1=O (centres undefined) the results were Dicer inh 0.51.
For CCOC(=O)c1cnc(NCc2ccccc2)s1 the results were Dicer inh -1.73.
`CCc1ccccc1N1CC(O)=C(c2nc3ccccc3c(=O)[nH]2)C1=N` gave Dicer inh 4.88*.
`COc1ccc(NC2CC(=O)N(c3cccc4ccccc34)C2=O)cc1` (centres undefined) gave Dicer inh -0.63.
Screening CCCCCc1c(C)nc2c(-c3ccccc3)c(C)[nH]n2c1=O returned Dicer inh -0.7.
Screening Cn1cnc2cc(NCc3ccco3)ccc21 returned Dicer inh 4.86*.
`O=C(c1ccccc1Br)N(Cc1cccs1)C1CCS(=O)(=O)C1` (centres undefined) gave Dicer inh 3.85*.
Cc1nnc(N2C(=O)C(O)=C(C(=O)c3cccs3)C2c2ccc(C(C)(C)C)cc2)s1 (centres undefined) was read as Dicer inh 1.13.
O=C1c2ccccc2C(=O)C1(Nc1ccc(Cl)c(Cl)c1)c1ccccc1 was read as Dicer inh -0.91.
CN(C)C(=O)C(=O)c1c(-c2ccc(Br)cc2)[nH]c2ccccc12 was read as Dicer inh -0.43.
For CCOCCOC(=O)C1=C(C)NC2=C(C(=O)CC(c3cccs3)C2)C1c1ccc(F)cc1 (centres undefined) the results were Dicer inh 0.73.
COc1ccccc1C1CCN(c2ccc(C3OCCCO3)cc2[N+](=O)[O-])CC1 was read as Dicer inh 0.03.
For O=C(Cc1cccs1)N1c2ccccc2Sc2ccccc21 the results were Dicer inh 0.57.
CCCCc1c(COC)nc(SC)[nH]c1=O was read as Dicer inh 0.42.
`Cc1c(NC(=O)O/N=C(/N)c2ccccc2)sc2nc(-c3ccc(Cl)cc3)nn12` gave Dicer inh -0.08.
For COc1ccc(C2c3c(oc4ccccc4c3=O)C(=O)N2c2ccc(C)cn2)cc1OC (centres undefined) the results were Dicer inh 1.64.
`O=C(Nc1ccccc1)c1ccc(Cl)c(Cl)c1` gave Dicer inh 0.25.
O=S(=O)(c1ccccc1)N1CCN(Cc2ccc3c(c2)OCO3)CC1 was read as Dicer inh 8.02.
For CC(=O)CCCNc1nc(-c2ccc(Cl)cc2)cs1 the results were Dicer inh 6.74*.
`CC1=C(C(=O)OC2CCCCC2)C(c2ccccn2)C2=C(CC(c3ccccc3)CC2=O)N1` (centres undefined) gave Dicer inh 0.33.
For CCN(CC)c1cc(Cl)cc(Cl)c1 the results were Dicer inh -0.94.
Screening O=[N+]([O-])c1ccc2c(c1)CCN2C(=S)NC1CC2CC1C1C=CCC21 (centres undefined) returned Dicer inh -0.18.
For CC(=O)c1cc2cc([N+](=O)[O-])ccc2o1 the results were Dicer inh 0.51.
Screening CCOC(=O)C1CCCN(C(=O)S(=O)(=O)c2ccc(-c3csc(C)n3)s2)C1 (centres undefined) returned Dicer inh -0.22.
Screening O=C(CSc1nnc(SCc2cccc(C(F)(F)F)c2)s1)N1CCC(C(F)(F)F)CC1 returned Dicer inh -0.82.
`CCC(=O)Nc1sc2c(c1C(=O)Nc1ccccc1Cl)CCC2` gave Dicer inh 4.21*.
Cc1ccc(O)c(C2=NN3C(C2)c2cc(Br)ccc2OC3c2ccncc2)c1 (centres undefined) was read as Dicer inh 0.98.
`COc1ccc(NC(=S)N2CCc3sccc3C2c2ccc(OC)cc2)cc1` (centres undefined) gave Dicer inh -0.28.
For O=C1CCC2C(=O)N(CC(=O)N3CCCC3)C(=O)C2C1 (centres undefined) the results were Dicer inh -0.13.
CCSCCOC(=O)C1=C(C)NC2=C(C(=O)CC(c3ccccc3Cl)C2)C1c1cccc(O)c1 (centres undefined) was read as Dicer inh 1.36.
Screening Cc1c(C#N)c(-n2cccc2)n(CC2CC2)c1C returned Dicer inh 0.65.
Cn1[nH]c(=O)cc1C(=O)N/N=C/c1ccccc1 was read as Dicer inh 3.11*.
For Cc1nc(-c2ccc(-c3cccs3)s2)sc1-c1ccnn1C(=O)C(C)(C)C the results were Dicer inh -0.34.
For O=C(CC1SC(=Nc2ccc(O)cc2)NC1=O)Nc1ccc(Br)cc1 (centres undefined) the results were Dicer inh 3.78*.
CCOC(=O)Nc1nc2ccc(C)cc2s1 was read as Dicer inh 0.79.
For COC(=O)C1=C(C(=O)OC)SC(=C2C(=S)C(C)(C)Nc3ccc(OC)cc32)S1 the results were Dicer inh -0.25.
Screening CC1CN(c2ccc3nnc(-c4ccc(C(F)(F)F)cc4)n3n2)CC(C)O1 (centres undefined) returned Dicer inh -0.75.
`Nc1nc(Nc2ccc(Cl)cc2)n[nH]1` gave Dicer inh 5.37*.
For CCOc1ccc(C)cc1S(=O)(=O)n1cc(C)nc1CC the results were Dicer inh -0.42.
`CCC1CC(C)(c2csc(Nc3ccc(C)cc3)n2)OC1=O` (centres undefined) gave Dicer inh 0.11.
O=C(Nc1sc2c(c1C(=O)Nc1ccccc1)CCCC2)c1ccco1 was read as Dicer inh 3.18*.
Screening O=C(O)c1ccc(N2C(=O)C3C4c5ccccc5C(c5ccccc54)C3C2=O)cc1Cl (centres undefined) returned Dicer inh 2.46.
For O=S(=O)(Nc1ccc(Oc2ccc(NS(=O)(=O)c3cccs3)cc2)cc1)c1cccs1 the results were Dicer inh 3.62*.
CC(C)c1ccc(C2CN=NC23CSc2ccccc2C3=O)cc1 (centres undefined) was read as Dicer inh -0.35.
`Cc1nnsc1C(=O)NNS(=O)(=O)c1ccc(CNC(=O)c2ccccc2)s1` gave Dicer inh -0.12.
